Inconclusive results are not listed. Calls of active or inactive are those of the source. Calls come from the whole dose curve; as a rule, active = well fitted inhibition curve with a large enough effect; inconclusive = small, poorly fitted or top-dose-only effect, or effect the other way; inactive = no such curve, though single readings can be large or run the other way.
% is set by controls: 0 for no effect and ±100 for the full control effect; potency is the fitted concentration of half-maximal effect.

This assay can be described thus: Concentration response confirmation VP16 counterscreen for inhibitors of ROR gamma transcriptional activity. Note: nearly all actives have a fitted effect of over 70% in size. As to conditions: Drosophila S2 Gal4-VP16 UAS-luciferase, luminescence, 20 h; series mostly up to 46.1 µM; activity change, negative = inhibition: at the top concentration. The method in brief:
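Luciferase counterscreen: UAS-driven Photinus reporter in S2 cells expressing copper-inducible Gal4-VP16 fusion, 600 cells/well. Induced with copper sulfate (700 uM final) 1 hr after compound, incubated 20 hr at ambient temperature before luminescence detection.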
As for `O=C(NC(=S)Nc1nc(-c2ccccc2)cs1)c1cncc(Br)c1`, the Potency was 7.91 µM (active).

Take `O=C(CCCOc1ccccc1)Nc1nc2ccccc2[nH]1`: the “activity change, negative = inhibition” value is 7.33% (inactive).

As for `Cc1ccc(C(=O)O/N=C/c2ccc(N(C)C)cc2)cc1`, the “activity change, negative = inhibition” value is 15.9% (inactive).

As for `c1ccc(-c2ncc3c(ccc4ccccc43)n2)cc1`, the Potency is 8.88 µM (active).

As to `Cc1nn(-c2cc(C)c3ccccc3n2)c2c1C1C(C2)C1(C)C` (stereo not given), the Potency is 22.3 µM (active).

Regarding `Cn1c(=O)c2c(nc(NCc3ccco3)n2Cc2ccccc2Cl)n(C)c1=O`, the Potency was 3.97 µM (active).

Regarding `CCN(CC)C1CC(=O)N(c2cccc(C)c2)C1=O` (stereo not given), the Potency is 25 µM (active).

With `C=C(C)c1cccc(C(C)(C)NC(=O)N2CCN(CC)CC2)c1`, the “activity change, negative = inhibition” value was -13.2% (inactive).

As to `Cc1cc(C)nc(-n2nc(C)cc2NC(=O)c2ccc(F)cc2F)n1`, the Potency was 2.81 µM (active).

In the case of `COc1ccc(C(CNC(=S)NCc2ccccc2)N2CCCC2)cc1` (stereo not given), the “activity change, negative = inhibition” value was 10.3% (inactive).

As for `Cc1ccc(S(=O)(=O)NCc2ccncc2)cc1`, the Potency is 12.5 µM (active).

Take `CCOc1ncccc1C(=O)OCC(=O)Nc1ccc(-c2nc3ccc(C)cc3s2)cc1`: the Potency was 3.53 µM (active).

Consider `CN(Cc1ccccc1)c1ncnc2ccc(Br)cc12`, for which the “activity change, negative = inhibition” value was -13.1% (inactive).

As for `COc1ccc(-c2cc(C(=O)NNC3=NCCC3)c3c(C)nn(-c4ccccc4)c3n2)cc1`, the Potency is 2.5 µM (active).

As for `c1csc(CCNc2ncnc3sc4c(c23)CCC4)c1`, the Potency was 25 µM (active).

On to `Cc1cc(NCc2ccccn2)n2ncc(-c3ccc(Cl)cc3)c2n1`, for which the Potency was 0.996 µM (active).

For `CCCCc1nnc(NC(=O)CS(=O)(=O)Cc2ccccc2)s1`, the “activity change, negative = inhibition” value was 7.82% (inactive).

For `Cc1ccc(-n2[nH]c3c4c(ccc3c2=O)C(=O)c2ccccc2C4=O)cc1`, the “activity change, negative = inhibition” value is 3.45% (inactive).

`Cc1cc(NC(=S)NC(=O)/C=C/c2ccc(S(=O)(=O)N3CCOCC3)cc2)ccc1Br`: the Potency is 11.2 µM (active).

With `Cc1cccc(-c2ocnc2C(=O)Nc2ccccc2NC(=O)c2ccccn2)c1`, the Potency was 7.91 µM (active).
